From PubChem BioAssay (Tox21)
Results filed as inconclusive are left out. More than one record can exist for a structure, and the calls need not agree. Activity calls are given as the source filed them. Unless noted, calls come from the whole dose curve; as a rule, active = well fitted curve in the direction sought with a large enough effect in the repeat runs; inconclusive = weak or mixed curves; inactive = no such curve, though single readings can be large; an effect the other way counts as inactive or inconclusive.

Key:
[1] = qHTS assay to identify small molecule antagonists of the glucocorticoid receptor (GR) signaling pathway - cell viability counter screen (AID 720693); note: nearly all actives have a fitted effect of over 55% in size
[2] = qHTS assay for identifying genotoxic compounds that show differential cytotoxicity against isogenic chicken DT40 cell lines with known DNA damage response pathways - wild type cell line (AID 743012); note: nearly all actives have a fitted effect of over 60% in size
Procedure, shortened: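 Endpoint: CellTiter-Glo luminescence, 30 min RT. Cells: wild type DT40, 300/well. Exposure: compounds in DMSO, 40 h, 37 C/5% CO2, after ~0.5 h pre-incubation.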

[3] = qHTS assay for identifying genotoxic compounds that show differential cytotoxicity against isogenic chicken DT40 cell lines with known DNA damage response pathways - Rev3 mutant cell line (AID 743014); note: nearly all actives have a fitted effect of over 55% in size
[4] = qHTS assay for identifying genotoxic compounds that show differential cytotoxicity against isogenic chicken DT40 cell lines with known DNA damage response pathways - Rad54/Ku70 mutant cell line (AID 743015); note: nearly all actives have a fitted effect of over 60% in size
[5] = qHTS assay to identify small molecule antagonists of the androgen receptor (AR) signaling pathway - cell viability counter screen (AID 743033; note: nearly all actives have a fitted effect of over 45% in size)
[6] = target: Androgen receptor (Homo sapiens) (UniProt P10275); test: qHTS assay to identify small molecule agonists of the androgen receptor (AR) signaling pathway (AID 743036; active = well fitted activation curve with a large enough effect in the signal ratio in the repeat runs, with a control signal flat, not every such curve was filed as active; the % refers to the signal ratio)
Androgen receptor (Homo sapiens), sequence (P10275 whole entry, looked up): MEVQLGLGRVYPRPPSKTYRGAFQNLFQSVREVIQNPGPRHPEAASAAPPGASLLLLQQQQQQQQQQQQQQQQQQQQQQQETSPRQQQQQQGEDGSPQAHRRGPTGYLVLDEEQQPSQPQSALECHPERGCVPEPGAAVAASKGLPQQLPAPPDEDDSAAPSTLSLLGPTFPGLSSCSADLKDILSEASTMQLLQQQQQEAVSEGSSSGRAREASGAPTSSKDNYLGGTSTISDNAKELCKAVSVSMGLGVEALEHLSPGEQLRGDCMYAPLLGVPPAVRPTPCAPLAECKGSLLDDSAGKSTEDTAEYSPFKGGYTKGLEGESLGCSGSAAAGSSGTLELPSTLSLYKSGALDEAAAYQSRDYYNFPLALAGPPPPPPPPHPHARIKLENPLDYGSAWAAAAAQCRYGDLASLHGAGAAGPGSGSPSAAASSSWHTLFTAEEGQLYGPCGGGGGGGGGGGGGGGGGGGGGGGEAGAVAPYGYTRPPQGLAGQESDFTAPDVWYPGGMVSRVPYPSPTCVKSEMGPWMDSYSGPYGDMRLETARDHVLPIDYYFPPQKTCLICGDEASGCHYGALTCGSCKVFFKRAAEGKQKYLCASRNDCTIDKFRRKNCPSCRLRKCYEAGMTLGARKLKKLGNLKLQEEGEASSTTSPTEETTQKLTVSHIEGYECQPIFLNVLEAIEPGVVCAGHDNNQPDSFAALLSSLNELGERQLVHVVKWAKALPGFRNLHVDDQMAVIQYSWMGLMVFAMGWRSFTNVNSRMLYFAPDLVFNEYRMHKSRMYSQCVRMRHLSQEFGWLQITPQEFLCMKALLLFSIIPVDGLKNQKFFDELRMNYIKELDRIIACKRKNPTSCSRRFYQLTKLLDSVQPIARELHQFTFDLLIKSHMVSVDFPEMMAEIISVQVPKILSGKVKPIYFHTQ
Procedure, shortened: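 Screening used 2,000 AR-bla HEK293 cells per well, treated 16 h at 37C with test compounds in DMSO alongside positive and DMSO-only controls; beta-lactamase activity was then read by LiveBLAzer B/G FRET fluorescence after 2 h at room temperature.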

[7] = target: Androgen receptor (Homo sapiens) (UniProt P10275); test: qHTS assay to identify small molecule agonists of the androgen receptor (AR) signaling pathway using the MDA cell line (AID 743040; note: nearly all actives have a fitted effect of over 20% in size)
Procedure, shortened: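 Agonist activity is measured as luciferase luminescence in human MDA-kb2 cells whose MMTV reporter responds to both AR and GR. Compounds in DMSO incubate 16 h at 37C, 0% CO2, and ONE-Glo is read after 30 min.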

[8] = qHTS assay to identify small molecule antagonists of the androgen receptor (AR) signaling pathway using the MDA cell line - cell viability counter screen (AID 743041; note: nearly all actives have a fitted effect of over 45% in size)
Procedure, shortened: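 qHTS viability read-out; MDA-kb2 AR-luc; R1881-stimulated; 16 h exposure at 37C, 0% CO2; CellTiter-Fluor, 30 min; fluorescence intensity.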

[9] = target: Androgen receptor (Homo sapiens) (UniProt P10275); test: qHTS assay to identify small molecule antagonists of the androgen receptor (AR) signaling pathway using the MDA cell line (AID 743042; note: nearly all actives have a fitted effect of over 55% in size)
Procedure, shortened: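 MDA-kb2 cells (human breast carcinoma, stably carrying an MMTV-luciferase reporter responsive to AR and GR) were plated at 3,000 cells/well and preincubated 5 hr at 37C, then given compound plus R1881 agonist for 16 h. ONE-Glo luminescence was read.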

[10] = target: Estrogen receptor (Homo sapiens) (UniProt P03372); test: qHTS assay to identify small molecule antagonists of the estrogen receptor alpha (ER-alpha) signaling pathway (AID 743069; active = well fitted curve in the direction sought with a large enough effect in the signal ratio in the repeat runs, not every such curve was filed as active; the % refers to the signal ratio)
Estrogen receptor (Homo sapiens), sequence (P03372 whole entry, looked up): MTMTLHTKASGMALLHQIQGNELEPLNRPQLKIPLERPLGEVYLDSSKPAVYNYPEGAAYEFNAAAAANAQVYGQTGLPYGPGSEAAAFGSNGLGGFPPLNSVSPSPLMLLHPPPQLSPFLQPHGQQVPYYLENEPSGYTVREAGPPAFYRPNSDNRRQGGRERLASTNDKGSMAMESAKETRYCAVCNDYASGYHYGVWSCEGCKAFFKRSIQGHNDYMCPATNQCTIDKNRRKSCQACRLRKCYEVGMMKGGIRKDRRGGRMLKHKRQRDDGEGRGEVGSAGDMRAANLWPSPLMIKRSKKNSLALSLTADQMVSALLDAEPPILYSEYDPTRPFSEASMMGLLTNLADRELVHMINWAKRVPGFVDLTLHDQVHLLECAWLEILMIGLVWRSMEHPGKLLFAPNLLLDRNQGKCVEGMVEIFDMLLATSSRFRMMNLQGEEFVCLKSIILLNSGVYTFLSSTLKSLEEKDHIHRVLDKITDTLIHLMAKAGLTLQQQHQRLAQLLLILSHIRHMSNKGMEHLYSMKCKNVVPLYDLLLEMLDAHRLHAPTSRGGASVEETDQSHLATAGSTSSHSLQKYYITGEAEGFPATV
Procedure, shortened: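 Screening used a UAS-driven beta-lactamase reporter integrated into HEK293 cells expressing ER-alpha, stimulated with 17beta-estradiol alongside test compounds over 18 hr at 37C; signal came from LiveBLAzer B/G FRET fluorescence.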

[11] = qHTS assay to identify small molecule antagonists of the estrogen receptor alpha (ER-alpha) signaling pathway - cell viability counter screen (AID 743074; calls by dose curve; note: nearly all actives have a fitted effect of over 45% in size)
[12] = target: Estrogen receptor (Homo sapiens) (UniProt P03372); test: qHTS assay to identify small molecule agonists of the estrogen receptor alpha (ER-alpha) signaling pathway (AID 743075; calls by dose curve)
[13] = target: Estrogen receptor (Homo sapiens) (UniProt P03372); test: qHTS assay to identify small molecule agonists of the estrogen receptor alpha (ER-alpha) signaling pathway using the BG1 cell line (AID 743079); note: nearly all actives have a fitted effect of over 20% in size; note: potency is the fitted concentration of half-maximal effect
[14] = qHTS assay to identify small molecule antagonists of the estrogen receptor alpha (ER-alpha) signaling pathway using the BG1 cell line (AID 743080; calls by dose curve;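 note: BG1 cells stimulated with 17beta-estradiol alongside compound; series mostly up to about 70 µM; nearly all actives have a fitted effect of over 25% in size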)
Procedure, shortened: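 Quantitative HTS on the Tox21 10K library: BG1 cells with endogenous ER-alpha and ERE-luciferase reporter, 17beta-estradiol stimulation, 21.5 h compound exposure, luminescence endpoint with parallel fluorescence cytotoxicity counter-read.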

[15] = qHTS assay to identify small molecule antagonists of the estrogen receptor alpha (ER-alpha) signaling pathway using the BG1 cell line - cell viability counter screen (AID 743081);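 note: compound given together with 17beta-estradiol as the ER stimulus; series mostly up to about 70 µM; nearly all actives have a fitted effect of over 45% in size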
Aromatase (Homo sapiens) = Aromatase (Homo sapiens) (UniProt P11511); test: qHTS assay to identify aromatase inhibitors (AID 743083); note: series mostly up to about 70 µM; nearly all actives have a fitted effect of over 55% in size
Aromatase (Homo sapiens), sequence (P11511 whole entry, looked up): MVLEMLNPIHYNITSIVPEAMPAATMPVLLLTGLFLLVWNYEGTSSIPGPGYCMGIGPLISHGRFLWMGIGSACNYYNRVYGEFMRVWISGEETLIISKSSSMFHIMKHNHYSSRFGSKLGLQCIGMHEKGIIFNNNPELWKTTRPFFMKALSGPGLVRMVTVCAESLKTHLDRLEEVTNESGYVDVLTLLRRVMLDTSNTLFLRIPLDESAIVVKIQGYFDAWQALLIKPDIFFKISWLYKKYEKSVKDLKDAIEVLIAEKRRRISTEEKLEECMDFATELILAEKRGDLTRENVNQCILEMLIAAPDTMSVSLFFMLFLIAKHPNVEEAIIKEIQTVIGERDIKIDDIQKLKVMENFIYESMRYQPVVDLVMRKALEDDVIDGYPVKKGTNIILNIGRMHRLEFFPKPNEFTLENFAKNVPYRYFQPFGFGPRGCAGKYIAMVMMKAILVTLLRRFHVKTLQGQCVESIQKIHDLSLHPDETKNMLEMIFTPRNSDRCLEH

[16] = target: Androgen receptor (Homo sapiens) (UniProt P10275); test: qHTS assay to identify small molecule antagonists of the androgen receptor (AR) signaling pathway (AID 743035; active = well fitted inhibition curve with a large enough effect in the signal ratio in the repeat runs, not every such curve was filed as active; the % refers to the signal ratio)
Procedure, shortened: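 R1881 agonist challenge of a HEK293 UAS-beta-lactamase AR reporter line in the presence of compound (16 h, 37C); signal taken as FRET fluorescence after 2 h with LiveBLAzer B/G substrate at room temperature.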

[17] = qHTS assay to identify small molecule antagonists of the thyroid receptor (TR) signaling pathway - cell viability counter screen (AID 743064); note: nearly all actives have a fitted effect of over 50% in size
Procedure, shortened: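 Viability of T3-stimulated (1 nM final) GH3.TRE-Luc cells is measured by CellTiter-Fluor fluorescence after 23.5 h compound exposure at 37 °C plus 30 min reagent incubation.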

[18] = qHTS assay to identify small molecule antagonists of the thyroid receptor (TR) signaling pathway (AID 743065)
Procedure, shortened: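 GH3.TRE-Luc rat pituitary cells carrying two TR response elements driving luciferase were plated for 4 h, given compound plus 1 nM T3 (final), and incubated 23.5 h at 37 C. ONE-Glo luminescence measured reporter inhibition; CellTiter-Fluor fluorescence tracked cytotoxicity.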

[19] = tested on: thyroid hormone receptor (rat, GH3 cells); test: qHTS assay to identify small molecule agonists of the thyroid receptor (TR) signaling pathway (AID 743066; calls by dose curve)

Measured: Potency

CC/C=C\CCOC(=O)c1ccccc1
not listed: [16] | [17] | [18] | [19]
inactive: all other assays above

C=C(C)C(=O)OCCCC
not listed: [6] | [7] | [10] | [12] | [13] | [14]
inactive: all other assays above

O=S(=O)(O)c1ccc(Cl)cc1
not listed: [6] | [7] | [9] | [14] | [16]
inactive: all other assays above

O=C(O)/C=C(\CC(=O)O)C(=O)O
not listed: [6] | [7] | [9] | [13] | [14] | [16]
inactive: all other assays above

CCOC(=O)CC
not listed: [6] | [7] | [9] | [10] | [14] | [16]
inactive: all other assays above

CCCc1ccc(O)c(OC)c1
not listed: [6] | [7] | [9] | [10] | [14] | [16]
inactive: all other assays above

COCc1nnc(-c2ccc[n+]([O-])c2)n1-c1c(Cl)c(Cl)cc2[nH]c(=O)c(=O)[nH]c12
not listed: [13] | [16]
inactive: all other assays above

CC(O)CCCCn1c(=O)c2c(ncn2C)n(C)c1=O (stereo unspecified)
not listed: [6] | [7] | [9] | [10] | [16]
inactive: all other assays above

CC(C)C(C)C
not listed: [6] | [7] | [9] | [10] | [12] | [13] | [14] | [16]
inactive: all other assays above

NC(=O)CC[C@@H](N)C(=O)O
not listed: [6] | [7] | [9] | [10] | [12] | [13] | [14] | [16]
inactive: all other assays above

CCC(C)SSC(C)CC (stereo unspecified)
not listed: [6] | [7] | [9] | [10] | [16]
inactive: all other assays above

C[C@@H]1NC(=O)[C@@H](N)CNC(=O)[C@H](C2CCNC(N)=N2)NC(=O)/C(=C/NC(N)=O)NC(=O)[C@H](CNC(=O)C[C@@H](N)CCCN)NC1=O (stereo partly specified)
29.8 µM (active) and inactive: [13]
not listed: [6] | [7] | [9] | [10] | [16]
inactive: all other assays above

CCN1CCN(C(=O)N[C@@H](C(=O)N[C@@H]2C(=O)N3[C@@H]2SC(C)(C)[C@H]3C(=O)O)c2ccccc2)C(=O)C1=O
not listed: [6] | [7] | [9] | [10] | [11] | [14] | [16]
inactive: all other assays above

C/C(Cl)=C/CCl
not listed: [7] | [10] | [13] | [14]
inactive: all other assays above

O=c1c(O)c(O)c1=O
not listed: [6] | [7] | [9] | [10] | [12] | [13] | [14] | [16]
inactive: all other assays above

COC(=O)c1ccccc1Cl
not listed: [6] | [7] | [9] | [10] | [12] | [13] | [14] | [16]
inactive: all other assays above

CCCCc1ccc(Cl)cc1
not listed: [6] | [7] | [9] | [16] | [18] | [19]
inactive: all other assays above

NNC(=O)OCc1ccccc1
not listed: [14] | [17]
inactive: all other assays above

CCCC(C)C(O)CC (stereo unspecified)
not listed: [6] | [7] | [9] | [10] | [12] | [13] | [14] | [16]
inactive: all other assays above
